Rows were chosen to be rich in hits. Some 3.1% of all compounds tested hit in one or more screens of this group.
rTrxR1 inhibitor – rat TrxR1 inhibition; O89049; recombinant rTrxR1, NADPH fluorescence consumption, selenite substrate; Potency, µM (highest dose often 114 µM), inactives show top-dose activity change, negative = inhibition, hits mostly inhibitors; 1% of 390,000 active; AID 588453; further: on the % scale 0 is the no-effect control and ±100 the full control effect; nearly all actives have a fitted effect of over 65% in size
Target sequence (O89049 whole entry, looked up): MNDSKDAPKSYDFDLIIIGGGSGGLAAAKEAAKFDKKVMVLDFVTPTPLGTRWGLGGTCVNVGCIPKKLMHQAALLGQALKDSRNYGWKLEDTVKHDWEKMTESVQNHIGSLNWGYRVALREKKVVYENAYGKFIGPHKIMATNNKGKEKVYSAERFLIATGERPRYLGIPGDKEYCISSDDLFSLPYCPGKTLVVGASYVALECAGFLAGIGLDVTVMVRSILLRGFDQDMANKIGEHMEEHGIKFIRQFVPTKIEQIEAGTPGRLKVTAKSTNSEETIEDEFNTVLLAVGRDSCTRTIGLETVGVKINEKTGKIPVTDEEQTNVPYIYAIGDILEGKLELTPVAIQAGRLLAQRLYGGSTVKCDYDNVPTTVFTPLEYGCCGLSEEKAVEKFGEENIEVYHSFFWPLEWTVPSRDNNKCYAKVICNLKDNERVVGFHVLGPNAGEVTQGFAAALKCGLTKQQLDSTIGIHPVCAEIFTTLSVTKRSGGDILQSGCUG
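Rat TrxR1 (90 nM in the dispensed reagent) was pre-reduced with 400 uM NADPH for 5 min at room temperature, then incubated with compound for 15 min. After 400 uM selenite was added, NADPH fluorescence (Ex 340/Em 450 nm) was followed for 8 min.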
Mito fusion act – mitochondrial division inhibition or fusion activation; Potency, µM (top dose mostly 46.1 µM), for inactives: at the highest dose growth rescue (activation), most hits filed as activators; S. cerevisiae fusion-defective mutant growth rescue, CellTiterGlo 48 h; 0.23% of 320,000 active; further: % of control where 0% means no effect; nearly all actives have a fitted effect of over 45% in size
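Luminescent cell viability in 1536-well qHTS format served as the measure of rescued growth in ts fusion-mutant S. cerevisiae cultured on non-fermentable YPEG for 48 hours at 37C.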
A549 tox – counter-screen for Nrf2 inhibitors: cytotoxicity in A549 cells. A549 ARE-Fluc cells, CellTiter-Fluor viability, 18-24 h. Potency, µM (top dose mostly 46 µM), without a hit: at the highest dose activity change, negative = cytotoxicity, usual class: inhibitors. 0.16% of 390,000 active; further: on the % scale 0 is the no-effect control and ±100 the full control effect
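A549 ARE_Fluc cells in 5% FBS OPTI-MEM were exposed to compounds in concentration-response for 18-24 h at 37 deg C. Viability was read by CellTiter-Fluor fluorescence (Ex 405/Em 525) after 30 min, before the luciferase read.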
mIDH1 inhibitor – inhibitors of human mutant IDH1 R132H; 0.093% of 390,000 active; O75874; IDH1-R132H enzyme, NADPH consumption, diaphorase/resazurin fluorescence; AID 602179; Potency, µM (highest dose often 76.6 µM), for inactives: at the top dose activity change, negative = inhibition, hits mostly inhibitors; further: on the % scale 0 is the no-effect control and ±100 the full control effect; nearly all actives have a fitted effect of over 65% in size
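IDH1-R132H (0.5 ug/mL dispensed) in pH 7.5 Tris buffer was preincubated 30 min with compound, then given a substrate mix of 0.016 mM NADPH and 2 mM alpha-KG for 80 min at room temperature; remaining NADPH was read by diaphorase/resazurin fluorescence.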
Nrf2 block – inhibitors of Nrf2 signaling. A549 ARE-Fluc reporter, luciferase luminescence, 18-24 h. Potency, µM (series often up to 46 µM), for inactives: at the top dose activity change, negative = inhibition, hits mostly inhibitors. 2.1% of 360,000 active. AID 504444; further: on the % scale 0 is the no-effect control and ±100 the full control effect; nearly all actives have a fitted effect of over 60% in size
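Nrf2 function is reported as luminescence of an ARE-controlled luciferase in A549 cells. Compounds were tested at several concentrations, and a CellTiter-Fluor read on the same wells flagged cytotoxicity.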
TrxR1 substrate – rat thioredoxin reductase 1 substrate activity. O89049. purified TrxR1 substrate turnover, NADPH consumption readout. Potency, µM (series often up to 114 µM), for the others: at the highest dose activity change, negative = substrate turnover. 0.01% of 390,000 active. AID 588456; further: on the % scale 0 is the no-effect control and ±100 the full control effect; nearly all actives have a fitted effect of over 50% in size
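Rat TrxR1, dispensed at 90 nM, was prereduced with 400 uM NADPH (final) for 5 min at ~22 deg C, then incubated with compound 15 min before 400 uM selenite. A first-read NADPH fluorescence drop versus no-compound background flagged substrates.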
Starred values were filed as active, the others as inactive; ? = inconclusive; . = no result given; ! = not confirmed by another sample; [ ] = another dose, or the depositor's remark. The call rests on the fitted dose curve; in most records, active means well fitted curve in the direction sought with a large enough effect; inconclusive means small, poorly fitted or top-dose-only effect, or another doubt; inactive means no such curve, though single readings can be large; an effect the other way counts as inactive or inconclusive. Potency means the concentration at half of the fitted maximal effect.

SMILES	rTrxR1 inhibitor	Mito fusion act	A549 tox	mIDH1 inhibitor	Nrf2 block	TrxR1 substrate
CC(=O)C1=C(C)OC2(O)c3ccccc3C(=O)C12O (stereo not drawn)	6%	-2%	-6%	-7%	-19%	-5%
Cc1ccc(-c2nc(Cn3c(SCc4ccc(F)cc4)nc4cccnc43)c(C)o2)cc1	17%	.	-24%	10%	?	9%
Cc1ccc([N+](=O)[O-])cc1S(=O)(=O)N(C(=O)c1ccncc1)c1ccc2oc3c(c2c1)CCCC3	-14%	13µM*	23%	1%	7%	0%
COc1ccc(C2Nc3ccccc3C(=O)N2Cc2ccccc2)cc1COc1ccccc1OC (stereo not drawn)	.	.	2%	.	-27%	.
COc1ccc(/C=C/c2c(-c3ccc(OC)cc3)oc3ccccc23)cc1	45µM*	-2%	1%	10%	21%	57%
O=C(Nc1ccccc1)N1CCN(c2nc(-c3ccccc3)ns2)CC1	3%[57.1 µM]	8%	-14%	3%	23µM*	1%[57.1 µM]
O=C1CCCC2=C1C(c1ccc(O)c(O)c1)Nc1ccc3ccccc3c12 (stereo not drawn)	?	.	-5%	5%	-9%	11%
COC(=O)c1ccc(C2C(C#N)=C(N)Oc3cc(O)ccc32)cc1 (stereo not drawn)	18µM*	0%	6%	-4%	-22%	-3%
Cc1ccc(S(=O)(=O)CCC(=O)N2CCN(c3ccc([N+](=O)[O-])cc3)CC2)cc1	28µM*	32%	-5%	6%	21µM*	-2%
CCc1nnc(NC(=O)c2ccc(-c3ccc(Cl)cc3)o2)s1	5%[57.1 µM]	0%	21%	9%	.	44%
CC1CCN(S(=O)(=O)c2ccc(C(=O)Nc3nnc(-c4ccco4)o3)cc2)CC1	-32%	-3%	0%	-4%	8.2µM*	-16%
CCC(=O)NC(=S)Nc1c(C)cc(Br)cc1C	28µM*	0%	-2%	14%	-23%	3%
COc1ccc(C=C(C(C)=O)C(C)=O)cc1OC	45µM*	0%	-1%	1%	-23%	-17%
CCN(Cc1ccccc1)Cc1c(O)ccc2c(=O)c(-c3ccccc3Cl)coc12	?	.	3%	.	-9%	72%
CC(=O)c1cn(CC(=O)Nc2ccc(C)cc2)c2ccccc12	7%[57.1 µM]	1%	-3%	0%	?	-24%[57.1 µM]
Cc1[nH]c2ccccc2c1C(C[N+](=O)[O-])c1ccco1 (stereo not drawn)	13µM*	5%	1%	-1%	1%	2%
CSc1cccc(NC(=O)c2ccc3c(c2)CCCN3S(C)(=O)=O)c1	20%	.	?	27%	?	-2%
Cc1c(Cl)cccc1NC(=O)COC(=O)c1c2c(nc3ccccc13)CCN(Cc1ccccc1)C2	-8%	7%	?	4%	21µM*	-10%
Cc1nc2c(C(=O)NCc3ccco3)cnn2c(C)c1Cc1ccc(F)cc1Cl	61%	-1%	-19%	-5%	?	102%
CC1(C)Cc2c(C#N)c(OCC(=O)c3ccc(Cl)cc3)nc(-c3ccoc3)c2CO1	-25%	0%	8%	-4%	7%	3%
Cc1ccc(NC(=S)NCCSc2ccc(Cl)cc2)cc1	2%[57.1 µM]	9%	-19%	-8%	?	5%
Cn1nnnc1Sc1ncnc2scc(-c3ccccc3)c12	7%[11.4 µM]	-2%	-5%	1%	?	9%[11.4 µM]
COc1ccc(CN(C)C(=O)c2cc(-c3ccccc3)nc3ccc(C)cc23)c(OC)c1OC	-9%	-6%	-9%	1%	-15%	-5%
Cc1ccc(N2C(=O)CS(=O)(=O)CC2=O)cc1	4.5µM*	2%	-10%	9%	23%	8%[57.1 µM]
CSCCC1C(C#N)=C(N)Oc2n[nH]c(-c3cccs3)c21 (stereo not drawn)	10µM*	-3%	-6%	2%	10%	0%
SMILES	rTrxR1 inhibitor	Mito fusion act	A549 tox	mIDH1 inhibitor	Nrf2 block	TrxR1 substrate
CCCCN(C)CCNC(=O)c1cc(-c2ccc(Cl)s2)nc2ccccc12	18%	.	-6%	-11%	6%[9.27 µM]	47%
O=C(/C=C/c1ccccc1)NC(NC(=S)Nc1ccc(C(=O)O)cc1)C(Cl)(Cl)Cl (stereo not drawn)	-2%	0%	-6%	-1%	10%	1%
CCOc1ccc(S(=O)(=O)NCCc2sc3nc(-c4ccc(F)cc4)nn3c2C)cc1	-1%[57.1 µM]	.	-15%	14%	.	-3%[57.1 µM]
Cc1ncc(CO)c(/C=N/Nc2ccc(C(F)(F)F)cn2)c1O	-2%	-14%	?	4%	10µM*	-6%
Cc1ccc2c(c1)CC1(CN2C)C(=O)OC(C)(C)OC1=O	20µM*!	-4%	-1%	11%	6%	2%
Cc1ccc(S(=O)(=O)c2ncccc2[N+](=O)[O-])cc1	2µM*	-67%	-3%	15%	-26%	-1%[57.1 µM]
COc1ccc(C(C[N+](=O)[O-])c2c(-c3ccccc3)cc3ccccn23)cc1 (stereo not drawn)	?	?	-22%	-11%	9%	1%[57.1 µM]
CCOc1ccc2oc(=O)cc(CN3CCN(c4ccc(Cl)cc4)CC3)c2c1	2%	.	3%	9%	-1%	-5%
O=C(NCCCN1CCN(c2ccccc2F)CC1)c1sc2ncccc2c1-n1cccc1	37%[57.1 µM]	.	-1%	-5%	.	13%[57.1 µM]
O=C(Nc1ccc(-c2cc(C(F)(F)F)nn2-c2ccccc2)cc1)c1cccc(F)c1	23%	.	?	.	13µM*	11%[11.4 µM]
CCCCN1C(=O)C(O)(CC(=O)c2ccc(C)cc2C)c2cc(Br)ccc21 (stereo not drawn)	-8%	.	?	3%	26µM*	-9%
Cc1cc(C)c(NS(=O)(=O)c2cc(-c3onc(C)c3C)ccc2C)c(C)c1	3%[57.1 µM]	.	9%	-11%	?	1%[57.1 µM]
Cc1cccc(Nc2nnc(-c3ccc(C)c(S(=O)(=O)N4CCN(C)CC4)c3)c3ccccc23)c1	19%	.	?	8%	?	-1%
COc1cccc(/C=c2/[nH]c(=O)/c(=C\c3cccc(OC)c3OC)[nH]c2=O)c1OC	7%	.	.	.	.	-5%
Cc1cc(Oc2ccc(Cl)cc2Cl)nc(C#N)n1	-1%	.	.	.	.	3%
O=C(NC(=S)Nc1cccnc1)c1cccc(Br)c1	56µM*	-1%	-10%	8%	2%	-10%
CN1CCc2nc(SCC(=O)Nc3cccc(F)c3)c(C#N)c(-c3cccs3)c2C1	5µM*	3%	-26%	2%	-1%	5%
CCOC(=O)c1sc(NC(=O)c2ccncc2)c(C#N)c1C	?	11µM*	?	0%	23µM*	-16%
CCN(C(=O)COC(=O)/C=C/c1ccc(C)o1)c1c(N)n(Cc2ccccc2)c(=O)[nH]c1=O	40µM*	0%	-4%	9%	4%	-5%
CC(C)(C)C(=O)NC(=S)NNC(=O)c1ccc(Cl)cc1Cl	-11%	-1%	?	-6%	8.2µM*	1%
O=C(N/N=C/C=C/c1ccco1)/C(=C/c1ccccc1)NC(=O)c1ccccc1	20µM*	1%	-9%	-1%	7%	-7%[57.1 µM]

Assay outcomes: PubChem BioAssay, National Center for Advancing Translational Sciences (NCATS)
